# Laboratory results published in PubChem BioAssay (NCATS).
# Results filed as inconclusive are left out. A number with no mark means an inactive call.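 The calls were made as follows: active = compounds whose dose-response curve shows a full or clear partial loss of cell viability, called from curve shape rather than a numeric limit; inconclusive = weak partial curves or an effect only at the top dose; inactive = no dose-dependent loss of viability.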
# Experiment: Cell Viability - Hek293 (AID 427);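 also: cells exposed to compound for 40 hours at 37 °C before reading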
# Conditions: qHTS
# From the text: NIH Chemical Genomics Center [NCGC]
# NIH Molecular Libraries Screening Centers Network [MLSCN]
# National Institutes of Environmental Health Sciences [NIEHS]
# National Toxicology Program [NTP]
# We have developed a 1536-well cell-based assay for quantitative high throughput screening (qHTS) against a number of cell lines to determine in vitro cytotoxicity of small molecules. This particular assay uses the Hek 293 cell line which is derived from human embryonic kidney cells (transformed with adenovirus).
# NCGC Assay Protocol Summary:
# The CellTiter-Glo luminescent cell viability assay (Promega) is a homogeneous method to measure the number of viable cells in culture. The end point readout of this assay is based on quantitation of intracellular ATP, an indicator of metabolic activity, using the luciferase reaction. Luciferase catalyzes the oxidation of beetle Luciferin to oxyluciferin and light in the presence of ATP. The luminescent signal is proportional to amount of ATP present.
# Using the CellTiter-Glo luminescent cell viability assay, the amount of cellular ATP was measured in the Hek293 cell line with complete culture medium following compound treatment for 40 hours. The assay was performed in opaque white Kalypsys 1536-well plates. In the screen, tamoxifen and doxorubicin were used as positive controls. Library compounds were measured for their ability to cause acute toxicity in the cell line, as reflected by a decrease in intracellular ATP levels, in a concentration-dependent manner. Data were normalized to the controls for basal activity (DMSO only) and 100% inhibition (100 uM tamoxifen). AC50 values were determined from concentration-response data modeled with the standard Hill equation.
# qHTS protocol fo CellTiter Glo Hek 293 cellular assay
# [Step] [Parameter] [Value] [Description]
# 2. Time; 5 hr; 37 °C incubation
# 4. Controls; 23 nL; Tamoxifen 0.34 uM to 100 uM & Doxorubicin 0.02 nM to 100 uM
# 5. Time; 40 hr; 37 °C incubation
# 6. Reagent; 5 uL; CellTiter Glo reagent
# 7. Time; 20 min; Room Temperature
# 8. Detection; Luminescence; Viewlux plate reader
# Keywords: cell viability, cytotoxicity, Hek293 cell line, luminescence, NTPHTS, NTPHTS_NCGC, NIEHS, EPA, DSSTox, MLSMR, MLSCN, NIH Roadmap, qHTS, NCGC
# Potency is read from the fitted curve at half-maximal effect.
row,SMILES,Potency [µM]
1,CC1=C(/C=C/C(C)=C/C=C/C(C)=C/CO)C(C)(C)CCC1,> 92
2,CCCCC/C=C\C/C=C\CCCCCCCC(=O)O,> 92
3,CC(C)=O,> 92
4,CCCCCCCC(=O)O,> 92
5,IC(I)I,> 92
6,CCOC(C)=O,> 92
7,O=S(=O)(O)O,> 92
8,CC(O)CO (stereo not given),> 92
9,CCCCCCCC/C=C\CCCCCCCC(=O)O,> 92
10,O=CCCCC=O,> 92
11,CC1=C2[C@@H]([C@H](C)CC[C@H]2/C=C(\C)C(=O)O)[C@H](O)C1,> 92
12,Nc1ccn([C@H]2CS[C@@H](CO)O2)c(=O)n1,> 92
13,O=C(O)CCC(=O)C(=O)O,> 92
14,Cc1ccccc1,> 92
15,CCOc1ccc2c(c1)C(C)=CC(C)(C)N2,> 92
